Common to all, as to test: PBM; 200 nM protein, PBS
Holding throughout (conditions): dsDNA, one strand shown

Assay [1] deals with HESX1 (Homo sapiens, UniProt Q9UBX0 95-180, R165K).
The target in assay [2] is SHOX (Homo sapiens, UniProt O15266 103-189).
Another assay deals with ALX4 (Homo sapiens, UniProt Q9H161 200-286, Q225E).
Assay [3] deals with HESX1 (Homo sapiens, UniProt Q9UBX0 95-180).
Another assay addresses MSX2 (Homo sapiens, UniProt P35548 130-214, R199I).
The target of assay [4] is ALX1 (Homo sapiens, UniProt Q15699 118-204, L144V).
Sequence of ALX1 (Homo sapiens, UniProt Q15699 118-204, L144V) (Q15699 118-204 L144V): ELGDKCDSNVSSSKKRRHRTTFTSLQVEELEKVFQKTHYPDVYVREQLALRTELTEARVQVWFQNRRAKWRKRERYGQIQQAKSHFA
Assay [5] addresses ALX3 (Homo sapiens, UniProt O95076 139-225, N203Q).
Assay [6] addresses SHOX (Homo sapiens, UniProt O15266 103-189, R173C).
Assay [7] concerns the target ALX1 (Homo sapiens, UniProt Q15699 118-204, L144R).
For assay [8], the target named is ALX3 (Homo sapiens, UniProt O95076 139-225).
Sequence of ALX3 (Homo sapiens, UniProt O95076 139-225) (O95076 139-225): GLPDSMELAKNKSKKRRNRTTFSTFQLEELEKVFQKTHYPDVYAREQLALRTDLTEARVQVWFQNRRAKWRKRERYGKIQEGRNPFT
For assay [9], the target named is PROP1 (Homo sapiens, UniProt O75360 56-141).
Sequence of PROP1 (Homo sapiens, UniProt O75360 56-141) (O75360 56-141): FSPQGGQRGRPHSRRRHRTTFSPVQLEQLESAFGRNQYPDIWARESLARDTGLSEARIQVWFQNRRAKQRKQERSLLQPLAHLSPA
Assay [10] deals with HESX1 (Homo sapiens, UniProt Q9UBX0 95-180, R109Q).
Sequence of HESX1 (Homo sapiens, UniProt Q9UBX0 95-180, R109Q) (Q9UBX0 95-180 R109Q): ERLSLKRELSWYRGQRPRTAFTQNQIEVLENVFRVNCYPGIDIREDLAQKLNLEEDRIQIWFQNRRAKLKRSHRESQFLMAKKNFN
The target of assay [11] is PROP1 (Homo sapiens, UniProt O75360 56-141, R99H).
Sequence of PROP1 (Homo sapiens, UniProt O75360 56-141, R99H) (O75360 56-141 R99H): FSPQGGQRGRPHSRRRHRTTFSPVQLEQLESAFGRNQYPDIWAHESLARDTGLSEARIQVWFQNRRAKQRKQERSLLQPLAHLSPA
The target of assay [12] is ALX3 (Homo sapiens, UniProt O95076 139-225, L168Q).
Sequence of ALX3 (Homo sapiens, UniProt O95076 139-225, L168Q) (O95076 139-225 L168Q): as the sequence (O95076 139-225) above, with L30Q counted along it
In assay [13] the target is HESX1 (Homo sapiens, UniProt Q9UBX0 95-180, P111T).
Sequence of HESX1 (Homo sapiens, UniProt Q9UBX0 95-180, P111T) (Q9UBX0 95-180 P111T): as the sequence (Q9UBX0 95-180 R109Q) above, with Q15R, P17T counted along it
In assay [14] the target is ALX3 (Homo sapiens, UniProt O95076 139-225, L168V).
Sequence of ALX3 (Homo sapiens, UniProt O95076 139-225, L168V) (O95076 139-225 L168V): as the sequence (O95076 139-225) above, with L30V counted along it
Assay [15] addresses PROP1 (Homo sapiens, UniProt O75360 56-141, F88S).
In assay [16] the target is HESX1 (Homo sapiens, UniProt Q9UBX0 95-180, F115L).
Sequence of HESX1 (Homo sapiens, UniProt Q9UBX0 95-180, F115L) (Q9UBX0 95-180 F115L): as the sequence (Q9UBX0 95-180 R109Q) above, with Q15R, F21L counted along it
The target in assay [17] is ALX1 (Homo sapiens, UniProt Q15699 118-204).
Sequence of ALX1 (Homo sapiens, UniProt Q15699 118-204) (Q15699 118-204): as the sequence (Q15699 118-204 L144V) above, with V27L counted along it
The target of assay [18] is ALX3 (Homo sapiens, UniProt O95076 139-225, N203S).
Sequence of ALX3 (Homo sapiens, UniProt O95076 139-225, N203S) (O95076 139-225 N203S): as the sequence (O95076 139-225) above, with N65S counted along it

Sequence of ALX1 (Homo sapiens, UniProt Q15699 118-204, L144R) (Q15699 118-204 L144R): as the sequence (Q15699 118-204 L144V) above, with V27R counted along it
Sequence of PROP1 (Homo sapiens, UniProt O75360 56-141, F88S) (O75360 56-141 F88S): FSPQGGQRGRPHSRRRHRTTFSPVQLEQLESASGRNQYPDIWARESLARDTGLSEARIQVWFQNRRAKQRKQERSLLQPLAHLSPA
Sequence of MSX2 (P35548 130-214 R199I): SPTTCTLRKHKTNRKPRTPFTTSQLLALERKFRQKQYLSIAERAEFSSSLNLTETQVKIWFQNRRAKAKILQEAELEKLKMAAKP
Sequence of HESX1 (Homo sapiens, UniProt Q9UBX0 95-180, R165K) (Q9UBX0 95-180 R165K): as the sequence (Q9UBX0 95-180 R109Q) above, with Q15R, R71K counted along it
Sequence of SHOX (Homo sapiens, UniProt O15266 103-189, R173C) (O15266 103-189 R173C): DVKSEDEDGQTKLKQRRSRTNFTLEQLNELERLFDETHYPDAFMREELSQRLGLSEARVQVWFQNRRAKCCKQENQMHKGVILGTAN
Sequence of ALX4 (Q9H161 200-286 Q225E): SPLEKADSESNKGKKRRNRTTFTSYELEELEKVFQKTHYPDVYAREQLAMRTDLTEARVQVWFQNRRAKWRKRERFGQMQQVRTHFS
Sequence of ALX3 (Homo sapiens, UniProt O95076 139-225, N203Q) (O95076 139-225 N203Q): as the sequence (O95076 139-225) above, with N65Q counted along it
Sequence of SHOX (Homo sapiens, UniProt O15266 103-189) (O15266 103-189): as the sequence (O15266 103-189 R173C) above, with C71R counted along it
Sequence of HESX1 (Homo sapiens, UniProt Q9UBX0 95-180) (Q9UBX0 95-180): as the sequence (Q9UBX0 95-180 R109Q) above, with Q15R counted along it

For GGCAATTA, the binding signal in the assay with HESX1 [1] is 12.3 upbm affinity estimate (log intensity, higher = more binding, comparable within an allelic series); in the assay with SHOX [2] it was 11.7 upbm affinity estimate (log intensity, higher = more binding, comparable within an allelic series); with ALX4 it was 12.9 upbm affinity estimate (log intensity, higher = more binding, comparable within an allelic series); with HESX1 [3] it was 12.4 upbm affinity estimate (log intensity, higher = more binding, comparable within an allelic series); with MSX2, 12.9 upbm affinity estimate (log intensity, higher = more binding, comparable within an allelic series); in the assay with ALX1 [4] it was 11.4 upbm affinity estimate (log intensity, higher = more binding, comparable within an allelic series). The binding signal is 8.35 upbm affinity estimate (log intensity, higher = more binding, comparable within an allelic series) with ALX3 [5]; 9.38 upbm affinity estimate (log intensity, higher = more binding, comparable within an allelic series) in the assay with SHOX [6]; 11 upbm affinity estimate (log intensity, higher = more binding, comparable within an allelic series) in the assay with ALX1 [7]; 12.2 upbm affinity estimate (log intensity, higher = more binding, comparable within an allelic series) with ALX3 [8]; 11.1 upbm affinity estimate (log intensity, higher = more binding, comparable within an allelic series) with PROP1 [9]; 8.87 upbm affinity estimate (log intensity, higher = more binding, comparable within an allelic series) with HESX1 [10]. Further, the binding signal was 11.3 upbm affinity estimate (log intensity, higher = more binding, comparable within an allelic series) with PROP1 [11]; 10.3 upbm affinity estimate (log intensity, higher = more binding, comparable within an allelic series) with ALX3 [12]; 10.9 upbm affinity estimate (log intensity, higher = more binding, comparable within an allelic series) in the assay with HESX1 [13]; 9.79 upbm affinity estimate (log intensity, higher = more binding, comparable within an allelic series) with ALX3 [14]; 7.46 upbm affinity estimate (log intensity, higher = more binding, comparable within an allelic series) in the assay with PROP1 [15]; 7.6 upbm affinity estimate (log intensity, higher = more binding, comparable within an allelic series) in the assay with HESX1 [16]. For the same sequence, the binding signal in the assay with ALX1 [17] was 12 upbm affinity estimate (log intensity, higher = more binding, comparable within an allelic series); with ALX3 [18] it was 8.36 upbm affinity estimate (log intensity, higher = more binding, comparable within an allelic series).
With ATTAATAG, the binding signal in the assay with HESX1 [1] was 10.6 upbm affinity estimate (log intensity, higher = more binding, comparable within an allelic series); in the assay with HESX1 [3], 10.6 upbm affinity estimate (log intensity, higher = more binding, comparable within an allelic series); with ALX3 [5] it was 8.58 upbm affinity estimate (log intensity, higher = more binding, comparable within an allelic series); with HESX1 [10], 8.2 upbm affinity estimate (log intensity, higher = more binding, comparable within an allelic series); with HESX1 [13], 9.29 upbm affinity estimate (log intensity, higher = more binding, comparable within an allelic series); in the assay with HESX1 [16], 7.97 upbm affinity estimate (log intensity, higher = more binding, comparable within an allelic series).
As for ACCAATTA, the binding signal with HESX1 [1] is 13.7 upbm affinity estimate (log intensity, higher = more binding, comparable within an allelic series); with SHOX [2], 12.7 upbm affinity estimate (log intensity, higher = more binding, comparable within an allelic series); in the assay with ALX4 it was 13.8 upbm affinity estimate (log intensity, higher = more binding, comparable within an allelic series); in the assay with HESX1 [3], 13.6 upbm affinity estimate (log intensity, higher = more binding, comparable within an allelic series); with MSX2, 13.4 upbm affinity estimate (log intensity, higher = more binding, comparable within an allelic series); in the assay with ALX1 [4], 12.1 upbm affinity estimate (log intensity, higher = more binding, comparable within an allelic series). For the same sequence, the binding signal is 8.43 upbm affinity estimate (log intensity, higher = more binding, comparable within an allelic series) with ALX3 [5]; 10.4 upbm affinity estimate (log intensity, higher = more binding, comparable within an allelic series) with SHOX [6]; 11.7 upbm affinity estimate (log intensity, higher = more binding, comparable within an allelic series) in the assay with ALX1 [7]; 12.8 upbm affinity estimate (log intensity, higher = more binding, comparable within an allelic series) in the assay with ALX3 [8]; 12 upbm affinity estimate (log intensity, higher = more binding, comparable within an allelic series) in the assay with PROP1 [9]; 10.8 upbm affinity estimate (log intensity, higher = more binding, comparable within an allelic series) in the assay with HESX1 [10]. Besides, the binding signal with PROP1 [11] was 12.3 upbm affinity estimate (log intensity, higher = more binding, comparable within an allelic series); with ALX3 [12], 11.1 upbm affinity estimate (log intensity, higher = more binding, comparable within an allelic series); with HESX1 [13] it was 12.3 upbm affinity estimate (log intensity, higher = more binding, comparable within an allelic series); with ALX3 [14], 10.7 upbm affinity estimate (log intensity, higher = more binding, comparable within an allelic series); with PROP1 [15], 7.81 upbm affinity estimate (log intensity, higher = more binding, comparable within an allelic series); with HESX1 [16] it was 8.41 upbm affinity estimate (log intensity, higher = more binding, comparable within an allelic series). Besides, the binding signal with ALX1 [17] is 12.7 upbm affinity estimate (log intensity, higher = more binding, comparable within an allelic series); with ALX3 [18] it was 8.62 upbm affinity estimate (log intensity, higher = more binding, comparable within an allelic series).
With AATTAGTA, the binding signal in the assay with HESX1 [1] is 11.7 upbm affinity estimate (log intensity, higher = more binding, comparable within an allelic series); with SHOX [2], 11.6 upbm affinity estimate (log intensity, higher = more binding, comparable within an allelic series); in the assay with ALX4 it was 12.9 upbm affinity estimate (log intensity, higher = more binding, comparable within an allelic series); with HESX1 [3] it was 11.7 upbm affinity estimate (log intensity, higher = more binding, comparable within an allelic series); with MSX2 it was 12.3 upbm affinity estimate (log intensity, higher = more binding, comparable within an allelic series); in the assay with ALX1 [4], 11.7 upbm affinity estimate (log intensity, higher = more binding, comparable within an allelic series). In addition, the binding signal in the assay with ALX3 [5] was 8.49 upbm affinity estimate (log intensity, higher = more binding, comparable within an allelic series); in the assay with SHOX [6] it was 9.25 upbm affinity estimate (log intensity, higher = more binding, comparable within an allelic series); with ALX1 [7], 11.2 upbm affinity estimate (log intensity, higher = more binding, comparable within an allelic series); with ALX3 [8], 12.3 upbm affinity estimate (log intensity, higher = more binding, comparable within an allelic series); with PROP1 [9] it was 11 upbm affinity estimate (log intensity, higher = more binding, comparable within an allelic series); with HESX1 [10], 9.01 upbm affinity estimate (log intensity, higher = more binding, comparable within an allelic series). The binding signal is 11 upbm affinity estimate (log intensity, higher = more binding, comparable within an allelic series) with PROP1 [11]; 10.4 upbm affinity estimate (log intensity, higher = more binding, comparable within an allelic series) with ALX3 [12]; 10.5 upbm affinity estimate (log intensity, higher = more binding, comparable within an allelic series) with HESX1 [13]; 9.94 upbm affinity estimate (log intensity, higher = more binding, comparable within an allelic series) in the assay with ALX3 [14]; 7.8 upbm affinity estimate (log intensity, higher = more binding, comparable within an allelic series) in the assay with PROP1 [15]; 7.68 upbm affinity estimate (log intensity, higher = more binding, comparable within an allelic series) with HESX1 [16]. Also, the binding signal was 12.3 upbm affinity estimate (log intensity, higher = more binding, comparable within an allelic series) in the assay with ALX1 [17] and 8.57 upbm affinity estimate (log intensity, higher = more binding, comparable within an allelic series) in the assay with ALX3 [18].
For the sequence AATTAGCA, the binding signal was 11.6 upbm affinity estimate (log intensity, higher = more binding, comparable within an allelic series) with HESX1 [1]; 11.6 upbm affinity estimate (log intensity, higher = more binding, comparable within an allelic series) with SHOX [2]; 12.7 upbm affinity estimate (log intensity, higher = more binding, comparable within an allelic series) with ALX4; 11.6 upbm affinity estimate (log intensity, higher = more binding, comparable within an allelic series) with HESX1 [3]; 12.2 upbm affinity estimate (log intensity, higher = more binding, comparable within an allelic series) with MSX2; 11.5 upbm affinity estimate (log intensity, higher = more binding, comparable within an allelic series) with ALX1 [4]. Moreover, the binding signal in the assay with ALX3 [5] was 8.31 upbm affinity estimate (log intensity, higher = more binding, comparable within an allelic series); in the assay with SHOX [6], 9.43 upbm affinity estimate (log intensity, higher = more binding, comparable within an allelic series); with ALX1 [7], 11.1 upbm affinity estimate (log intensity, higher = more binding, comparable within an allelic series); in the assay with ALX3 [8], 12.2 upbm affinity estimate (log intensity, higher = more binding, comparable within an allelic series); with PROP1 [9] it was 11.1 upbm affinity estimate (log intensity, higher = more binding, comparable within an allelic series); in the assay with HESX1 [10], 8.94 upbm affinity estimate (log intensity, higher = more binding, comparable within an allelic series). In addition, the binding signal in the assay with PROP1 [11] is 10.9 upbm affinity estimate (log intensity, higher = more binding, comparable within an allelic series); in the assay with ALX3 [12] it was 10.3 upbm affinity estimate (log intensity, higher = more binding, comparable within an allelic series); in the assay with HESX1 [13] it was 10.4 upbm affinity estimate (log intensity, higher = more binding, comparable within an allelic series); in the assay with ALX3 [14], 9.83 upbm affinity estimate (log intensity, higher = more binding, comparable within an allelic series); with PROP1 [15], 7.78 upbm affinity estimate (log intensity, higher = more binding, comparable within an allelic series); with HESX1 [16] it was 7.45 upbm affinity estimate (log intensity, higher = more binding, comparable within an allelic series). In addition, the binding signal with ALX1 [17] was 12.2 upbm affinity estimate (log intensity, higher = more binding, comparable within an allelic series); in the assay with ALX3 [18] it was 8.36 upbm affinity estimate (log intensity, higher = more binding, comparable within an allelic series).

For the origin of these results see paper PMC11006913.
